From PubChem BioAssay (Tox21)
Records with an inconclusive call do not appear. A number with no mark means an inactive call. Activity calls are given as the source filed them. Calls follow the shape of the dose curve; as a rule, active = well fitted cell-killing curve with a large enough effect in the repeat runs; inconclusive = weak or mixed curves, or effect the other way; inactive = flat fitted curve, though single readings scatter.

Assay: qHTS assay to identify small molecule antagonists of the estrogen receptor alpha (ER-alpha) signaling pathway using the BG1 cell line in the presence of 0.1 nM 17-beta-estradiol - cell viability counter screen (AID 1259241); also: nearly all actives have a fitted effect of over 40% in size
Conditions: VM7Luc4E2 (BG1) viability, CellTiter-Fluor protease, 22 h, 0.1 nM estradiol agonist added; series mostly up to 92.4 µM; activity change, negative = cytotoxicity: at the top concentration
Source text: National Center for Advancing Translational Sciences [NCATS]
NIH Chemical Genomics Center [NCGC]
U.S. Environmental Protection Agency [EPA]
National Institutes of Environmental Health Sciences [NIEHS]
National Toxicology Program [NTP]
U.S. Food and Drug Administration [FDA]
Estrogen receptor (ER), a member of the nuclear hormone receptor plays an important role in development, metabolic homeostasis and reproduction. Two subtypes of ER, ER-alpha and ER-beta, have similar expression patterns with some uniqueness in both types. Endocrine disrupting chemicals (EDCs) and their interactions with steroid hormone receptors like ER causes disruption of normal endocrine function. Therefore, it is important to understand the effect of environmental chemicals in ER signaling pathway. For identifying ER antagonists, VM7Luc4E2 cell line was used to screen against Tox21 compound libraries.
VM7Luc4E2 cell line (provided by Denison MS, University of California) endogenously express full-length ER-alpha and is stably transfected with a plasmid containing four estrogen responsive elements (ERE) upstream of a luciferase reporter gene. The current screening for identification of ER-alpha inhibitors against Tox21 compound libraries used lower concentration (0.1 nM) of 17beta-Estradiol as a stimulator. The cytotoxicity of the Tox21 compound libraries against VM7Luc4E2 cell line was tested by measuring live-cell protease activity using CellTiter-Fluor assay in the same wells.
Tox21 Assay Protocol Summary:
VM7Luc4E2 cells were cultured in phenol red free assay medium containing 10% charcoal stripped FBS for 5 days prior to the assay. The cells were dispensed at 4,000 cells/well in 4 uL of assay medium into white wall/solid-bottom 1536-well plates (Corning Life Sciences, Corning, NY) using a Multidrop Combi (ThermoFisher Scientific, Waltham, MA) dispenser. After the assay plates were incubated at 37C and 5% CO2 for 24 hr, 23 nL of compounds dissolved in DMSO, positive controls or DMSO only was transferred to the assay plates by a Pintool station (Kalypsys, San Diego, CA). The transfer of compounds was followed by the addition of 1 uL of 0.1 nM (final concentration) agonist (17beta-Estradiol)/assay medium using a Flying Reagent Dispenser (FRD, Aurora Discovery, San Diego, CA). The plates were incubated at 37C and 5% CO2 for 22 hr. For cytotoxicity assay, 1 uL of CellTiter-Fluor reagent (Promega Corporation, Madison, WI) was added to each well using the FRD and after 30 min incubation at 37C and 5% CO2, The fluorescence intensity was measured using ViewLux plate reader (PerkinElmer, Shelton, CT).
% is scaled to controls: 0 for no effect and ±100 for the full control effect; potency is read from the fitted curve at half-maximal effect.

**Q.** Which “activity change, negative = cytotoxicity” value does the source give for `CC(=O)c1cc2ccccc2s1` here?
**A.** Its value is 0.166% [at 42.5 µM].

**Q.** For `CCOC(=O)c1ccccc1C(=C1C=C(Br)C(=O)C(Br)=C1)c1cc(Br)c(O)c(Br)c1`, which “activity change, negative = cytotoxicity” value is on record?
**A.** Its value is -3.51% [at 42.5 µM].

**Q.** With `Cc1ccco1` as the compound, how does the “activity change, negative = cytotoxicity” value read?
**A.** Its value is 16.2%.

**Q.** With `OCCOCC#CCOCCO` as the compound, how does the “activity change, negative = cytotoxicity” value read?
**A.** Its value is 1.28%.

**Q.** With `CCCCC(CC)COP(=O)(O)O` (stereo not given) as the compound, how does the “activity change, negative = cytotoxicity” value read?
**A.** Its value is -6.12%.

**Q.** For `CCOC(=O)c1ccc(I)cc1`, which “activity change, negative = cytotoxicity” value is on record?
**A.** Its value is 5.54%.

**Q.** Which “activity change, negative = cytotoxicity” value does the source give for `CCCCCC#CC(=O)OC` here?
**A.** The value was 8.66%.

**Q.** With `CCC(=O)C1CC(C(C)C)CC=C1C` (stereo not given) as the compound, how does the “activity change, negative = cytotoxicity” value read?
**A.** The value was 1.5%.

**Q.** Which “activity change, negative = cytotoxicity” value does the source give for `CCCC(C(=O)OCCN(CC)CC)(c1ccccc1)c1ccccc1` here?
**A.** Its value is -16.1% [at 42.5 µM].

**Q.** With `Clc1cc(Cl)nc(Cl)n1` as the compound, how does the “activity change, negative = cytotoxicity” value read?
**A.** The value was 1.75%.

**Q.** Which “activity change, negative = cytotoxicity” value does the source give for `COc1ccccc1NC(=O)c1cc2ccccc2cc1O` here?
**A.** The value was 15.9%.

**Q.** With `CCCCCCC(C)(C)C(=O)O` as the compound, how does the “activity change, negative = cytotoxicity” value read?
**A.** The value was 0.814%.

**Q.** Which “activity change, negative = cytotoxicity” value does the source give for `OC[C@H]1O[C@@H](n2cnc3c(=S)nc[nH]c32)[C@H](O)[C@@H]1O` here?
**A.** The value was -1.02% [at 42.5 µM].

**Q.** Which “activity change, negative = cytotoxicity” value does the source give for `CC(CN(C)C)C(C)(O)Cc1ccc(Cl)cc1` (stereo not given) here?
**A.** Its value is 0.198% [at 42.5 µM].

**Q.** With `CCCCN(CCN(CCCC)C(=O)N1CCOCC1)C(=O)N1CCOCC1` as the compound, how does the “activity change, negative = cytotoxicity” value read?
**A.** The value was -5.33% [at 42.5 µM].

**Q.** For `O=C1c2ccccc2C(=O)N1CCc1noc(-c2ccc(CN3CCCCCC3)s2)n1`, which “activity change, negative = cytotoxicity” value is on record?
**A.** The value was -21.6%.

**Q.** With `NC(=O)c1ccncc1` as the compound, how does the “activity change, negative = cytotoxicity” value read?
**A.** Its value is 11.3%.

**Q.** Which “activity change, negative = cytotoxicity” value does the source give for `Cc1cc(C)cc(N)c1` here?
**A.** The value was 7.47%.

**Q.** With `C=C(C)CCCC(C)CCO` (stereo not given) as the compound, how does the “activity change, negative = cytotoxicity” value read?
**A.** The value was 4.46%.

**Q.** Which “activity change, negative = cytotoxicity” value does the source give for `C=Cc1ccc(S(=O)(=O)O)cc1` here?
**A.** Its value is 0.999%.

**Q.** For `CC1(C)S[C@@H]2[C@H](NC(=O)C(c3ccccc3)S(=O)(=O)O)C(=O)N2[C@H]1C(=O)O` (stereo not given in full), which “activity change, negative = cytotoxicity” value is on record?
**A.** Its value is -0.211% [at 42.5 µM].

**Q.** With `C=COCC(C)C` as the compound, how does the “activity change, negative = cytotoxicity” value read?
**A.** Its value is -4.48%.

**Q.** With `O=[N+]([O-])c1ccc(O/N=C/c2cc(Br)c(O)c(Br)c2)c([N+](=O)[O-])c1` as the compound, how does the Potency read?
**A.** The Potency was 24.2 µM (active).

**Q.** For `Nc1cccc2c1CN(C1CCC(=O)NC1=O)C2=O` (stereo not given), which “activity change, negative = cytotoxicity” value is on record?
**A.** Its value is 3.43% [at 42.5 µM].

**Q.** With `CN1CC(=O)N2[C@H](c3ccc4c(c3)OCO4)c3[nH]c4ccccc4c3C[C@@H]2C1=O` as the compound, how does the “activity change, negative = cytotoxicity” value read?
**A.** Its value is 2.24% [at 42.5 µM].

**Q.** With `C[C@H]1c2cccc(O)c2C(O)=C2C(=O)[C@]3(O)C(O)=C(C(N)=O)C(=O)[C@@H](N(C)C)[C@@H]3[C@@H](O)[C@@H]21` as the compound, how does the “activity change, negative = cytotoxicity” value read?
**A.** Its value is 9.26% [at 42.5 µM].

**Q.** Which “activity change, negative = cytotoxicity” value does the source give for `C[C@@H](CN(C)C)CN1c2ccccc2Sc2ccccc21` here?
**A.** Its value is 0.11% [at 42.5 µM].

**Q.** With `C[C@@H](O)[C@H]1C(=O)N2C(C(=O)O)=C([C@H]3CCCO3)S[C@H]12` as the compound, how does the “activity change, negative = cytotoxicity” value read?
**A.** Its value is -2.38% [at 42.5 µM].

**Q.** Which “activity change, negative = cytotoxicity” value does the source give for `C/C=C(/C(=C/C)c1ccc(O)cc1)c1ccc(O)cc1` here?
**A.** Its value is 2.13% [at 42.5 µM].

**Q.** For `CC1=C(CC=O)C(C)(C)CCC1`, which “activity change, negative = cytotoxicity” value is on record?
**A.** Its value is 0.481%.

**Q.** For `O=[N+]([O-])c1cc(C2CCCCC2)c(O)c([N+](=O)[O-])c1`, which Potency is on record?
**A.** Its Potency is 27.2 µM (active).

**Q.** With `Cc1ccccc1N=C(N)Nc1ccccc1C` as the compound, how does the “activity change, negative = cytotoxicity” value read?
**A.** Its value is -11.4%.

**Q.** With `CCC=CC#N` as the compound, how does the “activity change, negative = cytotoxicity” value read?
**A.** Its value is 2.49%.

**Q.** With `CC1=C(Br)C(=O)C(Br)=C/C1=C(/c1ccccc1S(=O)(=O)O)c1cc(Br)c(O)c(Br)c1C` as the compound, how does the Potency read?
**A.** The Potency was 18.6 µM (active).

**Q.** For `CC(=O)c1ccc([N+](=O)[O-])cc1`, which “activity change, negative = cytotoxicity” value is on record?
**A.** The value was -18.6%.

**Q.** With `O=C(CCCN1CC=C(n2c(=O)[nH]c3ccccc32)CC1)c1ccc(F)cc1` as the compound, how does the “activity change, negative = cytotoxicity” value read?
**A.** The value was -24% [at 42.5 µM].

**Q.** With `C=CCc1ccccc1OCC(O)CNC(C)C` (stereo not given) as the compound, how does the “activity change, negative = cytotoxicity” value read?
**A.** The value was -0.379% [at 42.5 µM].

**Q.** For `C=C(C)C(=O)OCCOCCOC(=O)C(=C)C`, which “activity change, negative = cytotoxicity” value is on record?
**A.** Its value is -2.45%.

**Q.** For `COC(=O)[C@H]1[C@H]2C[C@@H]3c4[nH]c5cc(OC)ccc5c4CCN3C[C@H]2C[C@@H](OC(=O)/C=C/c2ccc(O)c(OC)c2)[C@@H]1OC`, which “activity change, negative = cytotoxicity” value is on record?
**A.** The value was 5.08% [at 42.5 µM].

**Q.** Which “activity change, negative = cytotoxicity” value does the source give for `O=C1NCCN1CCO` here?
**A.** Its value is -3.37%.
